Measured values taken from article PMC4336329 (PLoS ONE, 2015).
Among all 310,000 compounds or so, about 14,000 (4.5%) showed an effect of 50% or more. Effects have a minus sign here. This excerpt belongs to a sample that is enriched for strong results.

The compounds below were run against human ether-à-go-go-related gene (hERG) potassium channel (human, UniProt Q12809) (assay: primary screen, population patch clamp on CHO cells stably expressing hERG; higher = less effect of the substance).
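Note: peak tail current of the secondary pulse compared with the same well before compound.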

human ether-à-go-go-related gene (hERG) potassium channel, sequence (Q12809 whole entry, looked up): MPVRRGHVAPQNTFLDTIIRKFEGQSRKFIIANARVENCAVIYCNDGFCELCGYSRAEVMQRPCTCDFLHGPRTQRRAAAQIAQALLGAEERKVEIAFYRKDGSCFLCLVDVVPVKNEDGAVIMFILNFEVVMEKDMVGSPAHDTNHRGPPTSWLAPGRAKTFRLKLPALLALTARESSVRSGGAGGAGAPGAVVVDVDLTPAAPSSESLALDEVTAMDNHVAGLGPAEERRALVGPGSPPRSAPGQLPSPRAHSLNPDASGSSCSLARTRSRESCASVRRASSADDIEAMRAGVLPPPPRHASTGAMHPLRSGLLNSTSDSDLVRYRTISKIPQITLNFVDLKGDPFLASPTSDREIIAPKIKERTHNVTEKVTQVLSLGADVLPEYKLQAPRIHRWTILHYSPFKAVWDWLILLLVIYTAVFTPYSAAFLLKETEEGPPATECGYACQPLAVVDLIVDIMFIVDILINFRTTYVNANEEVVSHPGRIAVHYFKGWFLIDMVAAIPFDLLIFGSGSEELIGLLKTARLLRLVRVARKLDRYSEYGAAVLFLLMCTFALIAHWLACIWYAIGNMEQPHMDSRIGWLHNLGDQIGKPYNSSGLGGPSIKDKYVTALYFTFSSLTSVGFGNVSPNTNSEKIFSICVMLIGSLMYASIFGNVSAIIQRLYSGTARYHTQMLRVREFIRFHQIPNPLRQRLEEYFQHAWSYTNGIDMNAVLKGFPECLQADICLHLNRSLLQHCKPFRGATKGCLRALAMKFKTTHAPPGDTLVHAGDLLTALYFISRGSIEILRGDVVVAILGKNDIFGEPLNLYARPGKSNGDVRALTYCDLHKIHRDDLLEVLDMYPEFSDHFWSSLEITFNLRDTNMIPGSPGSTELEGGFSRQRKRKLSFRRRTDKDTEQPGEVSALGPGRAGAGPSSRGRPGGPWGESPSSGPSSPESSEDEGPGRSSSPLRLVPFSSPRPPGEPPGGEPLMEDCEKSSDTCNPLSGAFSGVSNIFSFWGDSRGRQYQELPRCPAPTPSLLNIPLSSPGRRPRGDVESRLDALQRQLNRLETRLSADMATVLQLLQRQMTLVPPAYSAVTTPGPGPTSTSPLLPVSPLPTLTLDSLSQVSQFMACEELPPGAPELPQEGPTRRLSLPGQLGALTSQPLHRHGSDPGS

Going from `CN(CC(=O)Nc1ccccc1Cl)C(=O)c1cc(C2CC2)nn1-c1ccccc1` to `Cc1ccc(S(=O)(=O)N2CCC(C(=O)OCC(=O)N(C)Cc3ccccc3)CC2)cc1C`, the “hERG current change (%, negative = inhibition) at 10uM” value rises from -18.1% to -12%.

First: CCc1nnc(NS(=O)(=O)c2ccc(N3C(=O)C4CC=C(Cl)CC4C3=O)cc2)s1 (centres unmarked)
Second: Cc1ccc(N2CC(C(=O)NCCc3ccc(S(N)(=O)=O)cc3)CC2=O)cc1 (centres unmarked)
The “hERG current change (%, negative = inhibition) at 10uM” value of the first is lower: 4.84% for the first, 22.5% for the second.

First: CN(C)CCCN(C(=O)c1cc(-c2cccs2)nc2ccccc12)c1nc2ccc(F)cc2s1.Cl
Second: CN(C)CCCN(C(=O)c1cc2ccccc2oc1=O)c1nc2ccc(F)cc2s1.Cl
The “hERG current change (%, negative = inhibition) at 10uM” value of the first is higher: 5.59% for the first, -68.1% for the second.

Going from `Cc1ccc2nc(N(CCCN(C)C)C(=O)c3cc4ccccc4oc3=O)sc2c1.Cl` to `Cc1cccc2sc(N(CCCN(C)C)C(=O)c3cc4ccccc4oc3=O)nc12.Cl`, the “hERG current change (%, negative = inhibition) at 10uM” value falls from -33.7% to -54.6%.

First: CN(C)CCCN(C(=O)c1cc2ccccc2oc1=O)c1nc2c(F)cccc2s1.Cl
Second: CC(CN(C)Cc1ccccc1)OC(=O)c1ccc2c(c1)OCCO2.Cl (centres unmarked)
The “hERG current change (%, negative = inhibition) at 10uM” value of the first is lower: -41.1% for the first, 5.15% for the second.

Compared with `CC(=O)OC1COC(n2c(O)c(N=NC(N)=S)c3ccccc32)C(OC(C)=O)C1OC(C)=O` (centres unmarked), `COc1cccc(C(C(=O)NCC2CCCO2)N(C(=O)Cn2nnc3ccccc32)c2ccc(NC(C)=O)cc2)c1OC` (centres unmarked) is lower in “hERG current change (%, negative = inhibition) at 10uM” value: 15.8% for the first, 6.49% for the second.

Going from `COC(=O)C1=C(C)N(c2ccc(Br)cc2)C(=O)/C1=C\c1ccco1` to `COc1ccccc1S(=O)(=O)Cc1ccc(C(=O)NCc2ccco2)o1`, the “hERG current change (%, negative = inhibition) at 10uM” value falls from 2.22% to -33.5%.

Compared with `c1ccc(-c2nnc3sc(Cc4cccs4)nn23)cc1`, `Clc1ccc(-c2nnc3sc(Cc4cccs4)nn23)cc1` is higher in “hERG current change (%, negative = inhibition) at 10uM” value: -30.8% for the first, 4.77% for the second.

Compared with `Clc1ccc(-c2nnc3sc(Cc4cccs4)nn23)c(Cl)c1`, `O=C(c1cccs1)N1CCN(c2cc(Cl)ccc2Cl)CC1` is higher in “hERG current change (%, negative = inhibition) at 10uM” value: -55.7% for the first, -33.8% for the second.

Going from `CCc1cccc2c(C(=O)CCl)c[nH]c12` to `Cc1ccc(C)c(C(=O)CN2C(=O)NC3(CCC(C)CC3)C2=O)c1` (centres unmarked), the “hERG current change (%, negative = inhibition) at 10uM” value falls from -14.3% to -18.3%.

First: COc1ccc2[nH]c3c(c2c1)CCNC3(C)CCc1ccc(Cl)nc1 (centres unmarked)
Second: CC1(CCc2ccc3c(c2)OCO3)NCCc2c1[nH]c1ccccc21.Cl (centres unmarked)
The “hERG current change (%, negative = inhibition) at 10uM” value of the first is higher: -51.6% for the first, -85.8% for the second.

Going from `COc1ccc2[nH]c3c(c2c1)CCN[C@H]3C` to `COc1ccc2[nH]c3c(c2c1)CCNC3C.Cl` (centres unmarked), the “hERG current change (%, negative = inhibition) at 10uM” value rises from -3.82% to 14.7%.

Going from `Cl.c1ccc2c3c([nH]c2c1)C1(CCCCC1)NCC3` to `c1ccc2c(c1)CCCC2NC1=NCCC1` (centres unmarked), the “hERG current change (%, negative = inhibition) at 10uM” value falls from 2.11% to -2.53%.

Going from `CC1(CCc2ccc3c(c2)OCO3)NC(=O)c2ccccc2N1` (centres unmarked) to `O=C(O)c1ccc(Oc2ccccc2)o1`, the “hERG current change (%, negative = inhibition) at 10uM” value rises from -7.78% to 23.2%.

Compared with `COc1cccc(NC(C(=O)Nc2cccc(C(C)=O)c2)c2ccccc2)c1` (centres unmarked), `O=C(Nc1cccc(Cl)c1)Nc1ccccc1NS(=O)(=O)c1cccs1` is higher in “hERG current change (%, negative = inhibition) at 10uM” value: -7.56% for the first, 24% for the second.

Compared with `O=C(O)C(Cc1ccccc1)N1C(=O)CCC1=O` (centres unmarked), `O=C(COC(=O)Cc1ccccc1)Nc1ccc(SC(F)F)cc1` is lower in “hERG current change (%, negative = inhibition) at 10uM” value: 14.4% for the first, 5.27% for the second.

Going from `COc1ccc(C2CC(=O)C(C=NCCN3CCN(C(C)=O)CC3)=C(O)C2)cc1` (centres unmarked) to `CCC(=O)N1CCN(CCN=CC2=C(O)CC(c3ccc(OC)cc3)CC2=O)CC1` (centres unmarked), the “hERG current change (%, negative = inhibition) at 10uM” value rises from -1.68% to 5.11%.

First: COc1ccc(C2CC(=O)C(C=NCCN3CCN(C(=S)Nc4ccccc4)CC3)=C(O)C2)cc1OC (centres unmarked)
Second: CCCCCC(=O)N1CCN(CCN=CC2=C(O)CC(c3ccc(OC)c(OC)c3)CC2=O)CC1 (centres unmarked)
The “hERG current change (%, negative = inhibition) at 10uM” value of the first is higher: -20.1% for the first, -78.8% for the second.

Compared with `COc1ccc(C2CC(=O)C(C=NCCO)=C(O)C2)cc1OC` (centres unmarked), `CCCCCC(=O)N1CCN(CCN=CC2=C(O)CC(c3ccc(OC)cc3)CC2=O)CC1` (centres unmarked) is lower in “hERG current change (%, negative = inhibition) at 10uM” value: 4.15% for the first, -74.1% for the second.

First: Cc1ccccc1C1=NC(C(F)(F)F)(C(F)(F)F)c2c(n(C)c(=O)n(C)c2=O)N1
Second: Cn1c(/C=C/c2ccccc2[N+](=O)[O-])nc2ccccc2c1=O
The “hERG current change (%, negative = inhibition) at 10uM” value of the first is lower: 3.5% for the first, 5% for the second.

Compared with `NC(=S)Cc1ccc(Cl)cc1Cl`, `C/C(N)=C(/C#N)C(=O)CSc1nn(-c2ccc(Cl)cc2)c(=S)s1` is lower in “hERG current change (%, negative = inhibition) at 10uM” value: 18.8% for the first, 12.9% for the second.

First: Cc1cc(C)c(NC(=O)CSc2nnc(-c3ccco3)n2N)c(C)c1
Second: Cc1ccc2nc(SCC(=O)Nc3ccc(C(N)=O)cc3)[nH]c2c1
The “hERG current change (%, negative = inhibition) at 10uM” value of the first is lower: -14.9% for the first, 3.74% for the second.

Going from `CCC(CC(C)(C)O)C(=O)NNC(=S)Nc1ccccc1` (centres unmarked) to `O=C(Nc1ccccc1)Nc1ccccc1-n1ccnc1`, the “hERG current change (%, negative = inhibition) at 10uM” value falls from 5.73% to -18.2%.

First: O=C(OCC(=O)N1CCCC1)c1ccc(NS(=O)(=O)c2cccs2)cc1O
Second: O=C(NC(=S)Nc1cccc(Cl)c1N1CCCCC1)c1cccs1
The “hERG current change (%, negative = inhibition) at 10uM” value of the first is lower: 17.1% for the first, 22.7% for the second.

Compared with `CC1CCCN(CCSc2ccc(Cl)cc2)C1.O=C(O)C(=O)O` (centres unmarked), `CC1CCCN(CCCOc2ccc(Cl)cc2Br)C1.O=C(O)C(=O)O` (centres unmarked) is lower in “hERG current change (%, negative = inhibition) at 10uM” value: -41.3% for the first, -70.5% for the second.

Going from `CC(C)(C)c1cc(Cl)ccc1OCCOCCN1CCCC1.O=C(O)C(=O)O` to `CC1CCCN(CCOCCOc2ccc(Cl)cc2Br)C1.O=C(O)C(=O)O` (centres unmarked), the “hERG current change (%, negative = inhibition) at 10uM” value falls from -45.8% to -61.1%.

Going from `Cc1ccc(N2C(=O)N(CC(=O)NC(c3ccccc3)c3ccccc3)C(=O)C2C)cc1` (centres unmarked) to `CC1(C)N(OCc2ccccc2)C(=O)C(=O)N(OCc2ccccc2)C1(C)C`, the “hERG current change (%, negative = inhibition) at 10uM” value rises from -32.6% to -6.11%.

Compared with `O=C(O)C1=C[C@@H](C2CCCCC2)C[C@@H](OCCCCO)O1`, `CN(C)CCNC(=O)Cn1ccc2cc(S(=O)(=O)N3CCCCCC3)ccc21` is lower in “hERG current change (%, negative = inhibition) at 10uM” value: 9.42% for the first, -25.4% for the second.

First: Cc1ccsc1C(=O)NNC(=O)COc1ccccc1Cl
Second: CCN1CCN(c2c(Cl)cccc2NC(=O)c2cccs2)CC1
The “hERG current change (%, negative = inhibition) at 10uM” value of the first is higher: 16.9% for the first, -73.8% for the second.

Going from `Cc1ccc(N2CCN(C(=O)c3cccs3)CC2)c(C)c1` to `N#Cc1ccc(N2CCN(C(=O)c3cccs3)CC2)c(F)c1`, the “hERG current change (%, negative = inhibition) at 10uM” value falls from -10.6% to -55.7%.

Going from `Cc1cc(N2CCN(C(=O)c3cccs3)CC2)c(F)cc1[N+](=O)[O-]` to `O=C(c1cccs1)N1CCN(c2ccc([N+](=O)[O-])cc2F)CC1`, the “hERG current change (%, negative = inhibition) at 10uM” value rises from -67% to -56.8%.

Going from `N#Cc1cc(F)c(N2CCNCC2)cc1Cl` to `N#Cc1ccc(N2CCNCC2)c(F)c1`, the “hERG current change (%, negative = inhibition) at 10uM” value falls from 3.42% to -69%.

Going from `N#Cc1ccc(N2CCN(c3ccc(F)cc3)CC2)cc1` to `N#Cc1ccc(N2CCN(C(=O)c3cccc(F)c3)CC2)c(F)c1`, the “hERG current change (%, negative = inhibition) at 10uM” value falls from -16.9% to -66.8%.

Compared with `O=C(c1cccc(C(=O)N2CCN(c3ccccc3F)CC2)c1)N1CCN(c2ccccc2F)CC1`, `O=C(c1cccc(F)c1)N1CCCN(C(=O)c2cccc(F)c2)CC1` is lower in “hERG current change (%, negative = inhibition) at 10uM” value: -2.32% for the first, -6.95% for the second.

Going from `O=C(c1cccs1)N1CCN(c2ccc(Cl)cc2)CC1` to `O=C(Nc1cccc(Cl)c1N1CCOCC1)c1cccs1`, the “hERG current change (%, negative = inhibition) at 10uM” value falls from -13.4% to -23.5%.

First: CCOC(=O)N1CCN(c2cc(C)c([N+](=O)[O-])cc2F)CC1
Second: CCC(=O)c1ccc(N2CCN(C(=O)c3cc([N+](=O)[O-])ccc3F)CC2)c(F)c1
The “hERG current change (%, negative = inhibition) at 10uM” value of the first is higher: -8.16% for the first, -42.9% for the second.

Going from `COc1ccc(S(=O)(=O)N2CCCOC2CNC(=O)C(=O)NCCc2ccco2)cc1` (centres unmarked) to `COC(=O)c1ccc(COc2ccc3ccc(=O)oc3c2)o1`, the “hERG current change (%, negative = inhibition) at 10uM” value rises from 4.42% to 8.66%.

Compared with `CC(C)(C)c1ccc(C(=O)Cn2cnnc2C#N)cc1`, `CC12CCC(=O)N1C(C(=O)NNC(=O)c1ccc(Br)cc1)CS2` (centres unmarked) is lower in “hERG current change (%, negative = inhibition) at 10uM” value: 3.7% for the first, -8.4% for the second.

Going from `O=C(N/N=C/c1cccnc1)c1ccccc1` to `O=S(=O)(NCCc1ccncc1)c1ccccc1`, the “hERG current change (%, negative = inhibition) at 10uM” value falls from 17.3% to 4.04%.

First: CNC(=S)NNC(=O)c1c(C)nc2cc(C)ccn12
Second: O=C(Nc1cccc(Cl)c1N1CCCC1)c1ccco1
The “hERG current change (%, negative = inhibition) at 10uM” value of the first is higher: 7.15% for the first, 6.11% for the second.

First: CCC(=O)c1ccc(N2CCN(C(=O)c3cc([N+](=O)[O-])ccc3N3CCN(C)CC3)CC2)c(F)c1
Second: CCN1CCN(c2c(Cl)cccc2NC(=O)c2ccc([N+](=O)[O-])o2)CC1
The “hERG current change (%, negative = inhibition) at 10uM” value of the first is higher: -46.4% for the first, -73.9% for the second.

First: O=C(Nc1cccc(Cl)c1N1CCCC1)c1ccc([N+](=O)[O-])o1
Second: O=C(Nc1cccc(Cl)c1N1CCOCC1)c1ccc([N+](=O)[O-])o1
The “hERG current change (%, negative = inhibition) at 10uM” value of the first is higher: 9.6% for the first, 2.67% for the second.

First: O=C(Nc1cccc(Cl)c1N1CCOCC1)c1ccco1
Second: O=C(Nc1cccc(Cl)c1N1CCOCC1)c1ccc(Br)o1
The “hERG current change (%, negative = inhibition) at 10uM” value of the first is lower: -8.08% for the first, 6.64% for the second.

Compared with `O=C(Nc1cccc(Cl)c1N1CCCC1)c1ccc(Br)o1`, `CCN1CCN(c2c(Cl)cccc2NC(=O)c2ccc(Br)o2)CC1` is lower in “hERG current change (%, negative = inhibition) at 10uM” value: -5.58% for the first, -73.6% for the second.

With `CCN1CCN(c2c(Cl)cccc2NC(=O)c2ccco2)CC1` the “hERG current change (%, negative = inhibition) at 10uM” value was -73.4%.
